What was measured:
Assay in all cases: DAPPL (digital affinity profiling via proximity ligation, sequencing); 10 mM Tris-HCl pH 7.5, 50 mM NaCl, 1 mM DTT, 4% glycerol, room temperature, 30 min; GST-TFs on glutathione beads, 16-mer random dsDNA library, 0.1% formaldehyde crosslink after washing; high values mean tight binding
FLI1 = molecular target: T1, FLI1 (Homo sapiens, UniProt Q01543 1-452); conditions: protein: recombinant; tags: N-terminal GST; dsDNA, one strand shown
T1 sequence: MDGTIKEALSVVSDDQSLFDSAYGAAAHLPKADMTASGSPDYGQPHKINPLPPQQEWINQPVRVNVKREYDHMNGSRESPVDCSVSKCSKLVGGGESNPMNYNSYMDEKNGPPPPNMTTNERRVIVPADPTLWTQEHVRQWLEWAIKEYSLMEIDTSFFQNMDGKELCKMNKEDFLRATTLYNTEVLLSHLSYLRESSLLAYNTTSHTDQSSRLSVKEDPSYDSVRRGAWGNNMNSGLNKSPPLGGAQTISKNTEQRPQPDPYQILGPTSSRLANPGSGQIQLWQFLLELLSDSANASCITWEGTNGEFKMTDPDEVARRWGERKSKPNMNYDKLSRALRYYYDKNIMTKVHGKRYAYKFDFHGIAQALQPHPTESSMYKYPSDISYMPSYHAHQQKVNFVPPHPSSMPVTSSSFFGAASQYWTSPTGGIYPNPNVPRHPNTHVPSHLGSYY
Procedure, shortened: (§1)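 Human transcription factors carrying a GST fusion were produced in yeast, bound to glutathione beads, tagged with DNA barcodes and pooled together with a tag-only sample. Each pool was held with 200 nmole of a random double-stranded 16-mer DNA library in Tris/NaCl/DTT/glycerol buffer for 30 min at room temperature, then washed, crosslinked in 0.1% formaldehyde, proximity-ligated with BsaI/T4 ligase (1 h, 37 °C), PCR-amplified and sequenced on an Illumina NextSeq500. Binding signal is the read frequency of each hexamer for a given factor divided by its frequency in the tag-only sample.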

ELK1 = molecular target: T2, ELK1 (Homo sapiens, UniProt P19419 1-428); conditions: protein: recombinant; tags: N-terminal GST; dsDNA, one strand shown
T2 sequence: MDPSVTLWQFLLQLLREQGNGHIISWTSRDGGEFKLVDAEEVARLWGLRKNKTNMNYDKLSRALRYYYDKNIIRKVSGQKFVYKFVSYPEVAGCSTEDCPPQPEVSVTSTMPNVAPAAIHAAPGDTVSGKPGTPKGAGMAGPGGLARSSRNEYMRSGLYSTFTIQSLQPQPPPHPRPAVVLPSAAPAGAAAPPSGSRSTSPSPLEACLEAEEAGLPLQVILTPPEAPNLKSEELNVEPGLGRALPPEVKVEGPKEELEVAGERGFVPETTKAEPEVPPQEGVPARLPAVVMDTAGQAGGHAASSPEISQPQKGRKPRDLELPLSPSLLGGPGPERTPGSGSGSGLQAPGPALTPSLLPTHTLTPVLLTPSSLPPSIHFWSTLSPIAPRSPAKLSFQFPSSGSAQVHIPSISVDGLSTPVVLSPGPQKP
Procedure, shortened: as §1

GABPA = molecular target: T3, GABPA (Homo sapiens, UniProt Q06546 1-454); conditions: protein: recombinant; tags: N-terminal GST; dsDNA, one strand shown
T3 sequence: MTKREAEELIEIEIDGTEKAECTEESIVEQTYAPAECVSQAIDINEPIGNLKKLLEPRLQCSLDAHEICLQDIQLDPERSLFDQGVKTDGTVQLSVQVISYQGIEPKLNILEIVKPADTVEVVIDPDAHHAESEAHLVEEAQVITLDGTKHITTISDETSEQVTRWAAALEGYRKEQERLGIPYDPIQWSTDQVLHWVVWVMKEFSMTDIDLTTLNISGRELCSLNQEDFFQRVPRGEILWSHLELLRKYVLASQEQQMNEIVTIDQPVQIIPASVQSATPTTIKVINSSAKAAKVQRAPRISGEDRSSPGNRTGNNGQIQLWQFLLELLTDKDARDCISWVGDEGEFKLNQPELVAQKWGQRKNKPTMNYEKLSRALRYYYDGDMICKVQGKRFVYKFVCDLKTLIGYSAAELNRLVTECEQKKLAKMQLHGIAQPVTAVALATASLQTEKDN
Procedure, shortened: as §1

ERG = molecular target: T4, ERG (Homo sapiens, UniProt P11308 1-479); conditions: protein: recombinant; tags: N-terminal GST; dsDNA, one strand shown
T4 sequence: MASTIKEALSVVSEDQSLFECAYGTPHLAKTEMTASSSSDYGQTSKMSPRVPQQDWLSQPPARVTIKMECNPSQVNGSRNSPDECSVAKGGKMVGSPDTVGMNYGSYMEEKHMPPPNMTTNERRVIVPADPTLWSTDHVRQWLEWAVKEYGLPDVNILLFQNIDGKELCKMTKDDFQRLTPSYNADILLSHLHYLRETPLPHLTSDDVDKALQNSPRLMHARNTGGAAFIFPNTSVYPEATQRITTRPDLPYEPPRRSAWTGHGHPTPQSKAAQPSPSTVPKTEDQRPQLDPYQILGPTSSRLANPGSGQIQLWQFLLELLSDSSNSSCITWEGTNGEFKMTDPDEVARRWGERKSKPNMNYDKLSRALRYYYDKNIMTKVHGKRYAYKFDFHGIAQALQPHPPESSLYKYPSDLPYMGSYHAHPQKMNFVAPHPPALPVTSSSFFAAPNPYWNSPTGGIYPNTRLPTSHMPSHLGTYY
Procedure, shortened: as §1

ELF1 = ELF1 (Homo sapiens, UniProt P32519 1-619); conditions: protein: recombinant; tags: N-terminal GST; dsDNA, one strand shown
Sequence of ELF1 (P32519 whole entry): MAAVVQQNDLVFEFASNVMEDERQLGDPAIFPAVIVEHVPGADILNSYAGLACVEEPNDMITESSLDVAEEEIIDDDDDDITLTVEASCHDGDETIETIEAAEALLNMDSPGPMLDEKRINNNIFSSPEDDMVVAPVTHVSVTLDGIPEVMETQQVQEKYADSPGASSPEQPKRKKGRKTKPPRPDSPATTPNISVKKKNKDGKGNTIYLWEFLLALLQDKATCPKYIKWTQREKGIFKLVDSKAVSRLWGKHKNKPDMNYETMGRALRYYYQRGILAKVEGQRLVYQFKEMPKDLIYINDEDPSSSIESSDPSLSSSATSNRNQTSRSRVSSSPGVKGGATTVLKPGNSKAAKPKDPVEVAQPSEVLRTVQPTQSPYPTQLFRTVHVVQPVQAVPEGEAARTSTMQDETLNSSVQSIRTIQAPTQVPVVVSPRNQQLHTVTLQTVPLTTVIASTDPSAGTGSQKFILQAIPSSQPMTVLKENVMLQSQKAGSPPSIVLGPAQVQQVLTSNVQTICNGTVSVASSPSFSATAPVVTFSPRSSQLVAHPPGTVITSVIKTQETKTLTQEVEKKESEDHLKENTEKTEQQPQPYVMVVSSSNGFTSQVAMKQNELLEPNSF
Procedure, shortened: as §1

EHF = molecular target: T5, EHF (Homo sapiens, UniProt Q9NZC4 1-300); conditions: protein: recombinant; tags: N-terminal GST; dsDNA, one strand shown
T5 sequence: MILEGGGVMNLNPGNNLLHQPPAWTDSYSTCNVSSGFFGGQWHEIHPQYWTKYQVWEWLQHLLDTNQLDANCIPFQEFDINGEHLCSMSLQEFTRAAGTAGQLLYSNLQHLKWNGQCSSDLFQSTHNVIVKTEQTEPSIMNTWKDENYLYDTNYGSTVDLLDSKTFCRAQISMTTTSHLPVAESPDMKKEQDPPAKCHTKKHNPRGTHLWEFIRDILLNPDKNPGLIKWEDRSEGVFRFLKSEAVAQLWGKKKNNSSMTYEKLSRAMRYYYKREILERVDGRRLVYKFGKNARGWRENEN
Procedure, shortened: as §1

SPI1 = SPI1 (Homo sapiens, UniProt P17947 1-270); conditions: protein: recombinant; tags: N-terminal GST; dsDNA, one strand shown
Procedure, shortened: as §1

SPIB = SPIB (Homo sapiens, UniProt Q01892 1-262); conditions: protein: recombinant; tags: N-terminal GST; dsDNA, one strand shown
Sequence of SPIB (Q01892 whole entry): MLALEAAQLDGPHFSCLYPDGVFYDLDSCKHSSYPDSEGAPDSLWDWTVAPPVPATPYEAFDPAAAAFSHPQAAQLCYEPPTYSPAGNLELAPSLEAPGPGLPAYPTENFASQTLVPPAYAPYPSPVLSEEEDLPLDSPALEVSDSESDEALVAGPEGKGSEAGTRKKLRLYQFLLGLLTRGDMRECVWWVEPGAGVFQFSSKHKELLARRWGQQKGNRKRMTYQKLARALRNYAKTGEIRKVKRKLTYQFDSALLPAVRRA
Procedure, shortened: as §1

ELK3 = molecular target: T6, ELK3 (Homo sapiens, UniProt P41970 1-407); conditions: protein: recombinant; tags: N-terminal GST; dsDNA, one strand shown
T6 sequence: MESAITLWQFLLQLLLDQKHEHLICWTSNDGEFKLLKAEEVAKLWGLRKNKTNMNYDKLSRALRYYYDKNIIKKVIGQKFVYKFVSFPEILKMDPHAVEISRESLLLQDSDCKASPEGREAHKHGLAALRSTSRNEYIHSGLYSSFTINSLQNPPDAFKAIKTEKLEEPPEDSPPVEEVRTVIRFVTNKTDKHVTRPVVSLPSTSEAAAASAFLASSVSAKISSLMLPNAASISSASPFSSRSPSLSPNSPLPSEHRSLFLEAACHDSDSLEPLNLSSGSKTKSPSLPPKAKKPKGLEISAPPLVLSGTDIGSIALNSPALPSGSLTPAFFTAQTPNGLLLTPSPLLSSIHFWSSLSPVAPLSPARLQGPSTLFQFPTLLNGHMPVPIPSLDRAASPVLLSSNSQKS
Procedure, shortened: as §1

FEV = molecular target: T7, FEV (Homo sapiens, UniProt Q99581 1-238); conditions: protein: recombinant; tags: N-terminal GST; dsDNA, one strand shown
T7 sequence: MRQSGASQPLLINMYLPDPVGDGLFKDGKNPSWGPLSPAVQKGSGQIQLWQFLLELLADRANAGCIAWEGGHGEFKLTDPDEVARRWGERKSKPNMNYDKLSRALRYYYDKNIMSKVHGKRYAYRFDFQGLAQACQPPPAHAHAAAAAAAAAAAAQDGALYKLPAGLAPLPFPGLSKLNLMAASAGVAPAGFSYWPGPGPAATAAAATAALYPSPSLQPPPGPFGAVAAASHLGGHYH
Procedure, shortened: as §1

ETV5 = ETV5 (Homo sapiens, UniProt P41161 1-510); conditions: protein: recombinant; tags: N-terminal GST; dsDNA, one strand shown
Sequence of ETV5 (P41161 whole entry): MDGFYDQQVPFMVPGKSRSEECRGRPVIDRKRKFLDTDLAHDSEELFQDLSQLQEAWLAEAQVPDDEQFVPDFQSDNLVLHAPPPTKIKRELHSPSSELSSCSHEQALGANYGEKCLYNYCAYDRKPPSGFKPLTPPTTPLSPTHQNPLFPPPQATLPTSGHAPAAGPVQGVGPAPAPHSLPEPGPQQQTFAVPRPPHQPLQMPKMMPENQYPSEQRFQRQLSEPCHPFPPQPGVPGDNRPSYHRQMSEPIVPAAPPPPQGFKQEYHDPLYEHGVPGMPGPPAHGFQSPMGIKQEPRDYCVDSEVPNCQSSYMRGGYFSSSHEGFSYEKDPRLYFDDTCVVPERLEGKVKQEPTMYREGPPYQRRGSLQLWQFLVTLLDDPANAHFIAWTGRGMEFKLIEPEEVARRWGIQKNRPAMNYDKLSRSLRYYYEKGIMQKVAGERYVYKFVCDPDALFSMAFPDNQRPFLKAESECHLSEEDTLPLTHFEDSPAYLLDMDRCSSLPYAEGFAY
Procedure, shortened: as §1

HSF1 = HSF1 (Homo sapiens, UniProt Q00613 1-529); conditions: protein: recombinant; tags: N-terminal GST; chain copies: 3; dsDNA, one strand shown
Sequence of HSF1 (Q00613 whole entry): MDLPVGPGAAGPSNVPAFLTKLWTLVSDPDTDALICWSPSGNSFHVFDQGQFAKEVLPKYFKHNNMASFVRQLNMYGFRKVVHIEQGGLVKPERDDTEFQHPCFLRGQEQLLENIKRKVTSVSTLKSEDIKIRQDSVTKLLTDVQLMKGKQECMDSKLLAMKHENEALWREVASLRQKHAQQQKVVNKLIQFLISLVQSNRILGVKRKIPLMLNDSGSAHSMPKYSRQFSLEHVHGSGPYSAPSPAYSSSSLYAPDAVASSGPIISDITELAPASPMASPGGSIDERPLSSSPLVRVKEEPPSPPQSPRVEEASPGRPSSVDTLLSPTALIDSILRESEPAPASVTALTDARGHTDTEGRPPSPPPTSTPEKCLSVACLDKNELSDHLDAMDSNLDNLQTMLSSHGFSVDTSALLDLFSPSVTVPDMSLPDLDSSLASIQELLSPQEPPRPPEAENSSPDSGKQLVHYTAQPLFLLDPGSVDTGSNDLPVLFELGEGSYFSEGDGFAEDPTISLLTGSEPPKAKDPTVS
Procedure, shortened: as §1

SPIC = molecular target: T8, SPIC (Homo sapiens, UniProt Q8N5J4 1-248); conditions: protein: recombinant; tags: N-terminal GST; dsDNA, one strand shown
T8 sequence: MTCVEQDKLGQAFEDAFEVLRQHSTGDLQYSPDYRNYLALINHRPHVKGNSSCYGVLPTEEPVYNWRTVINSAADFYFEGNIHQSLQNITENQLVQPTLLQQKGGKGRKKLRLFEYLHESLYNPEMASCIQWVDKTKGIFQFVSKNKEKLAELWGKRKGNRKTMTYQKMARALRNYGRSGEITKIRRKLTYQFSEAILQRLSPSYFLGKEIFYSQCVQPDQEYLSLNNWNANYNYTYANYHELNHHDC
Procedure, shortened: as §1

ELF4 = ELF4 (Homo sapiens, UniProt Q99607 1-663); conditions: protein: recombinant; tags: N-terminal GST; dsDNA, one strand shown
Sequence of ELF4 (Q99607 whole entry): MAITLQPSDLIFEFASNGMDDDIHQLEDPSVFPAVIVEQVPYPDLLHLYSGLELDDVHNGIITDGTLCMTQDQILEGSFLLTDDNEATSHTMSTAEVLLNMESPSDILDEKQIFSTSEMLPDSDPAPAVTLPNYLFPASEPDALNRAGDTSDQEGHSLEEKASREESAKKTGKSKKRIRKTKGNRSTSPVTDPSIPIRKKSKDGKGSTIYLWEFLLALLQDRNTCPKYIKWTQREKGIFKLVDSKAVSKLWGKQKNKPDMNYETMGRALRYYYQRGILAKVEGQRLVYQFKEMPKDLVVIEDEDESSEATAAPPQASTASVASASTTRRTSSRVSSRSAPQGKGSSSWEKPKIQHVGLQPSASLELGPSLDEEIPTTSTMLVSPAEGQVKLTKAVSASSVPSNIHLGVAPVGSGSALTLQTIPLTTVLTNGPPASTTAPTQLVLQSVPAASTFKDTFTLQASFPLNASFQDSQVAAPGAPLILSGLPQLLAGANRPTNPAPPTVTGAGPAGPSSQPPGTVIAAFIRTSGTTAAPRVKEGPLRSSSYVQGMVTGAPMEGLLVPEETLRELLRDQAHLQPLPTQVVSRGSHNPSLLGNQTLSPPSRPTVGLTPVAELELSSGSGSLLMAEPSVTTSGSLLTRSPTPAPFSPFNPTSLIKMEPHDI
Procedure, shortened: as §1

ELK4 = molecular target: T9, ELK4 (Homo sapiens, UniProt P28324-2 1-405); conditions: protein: recombinant; tags: N-terminal GST; dsDNA, one strand shown
T9 sequence: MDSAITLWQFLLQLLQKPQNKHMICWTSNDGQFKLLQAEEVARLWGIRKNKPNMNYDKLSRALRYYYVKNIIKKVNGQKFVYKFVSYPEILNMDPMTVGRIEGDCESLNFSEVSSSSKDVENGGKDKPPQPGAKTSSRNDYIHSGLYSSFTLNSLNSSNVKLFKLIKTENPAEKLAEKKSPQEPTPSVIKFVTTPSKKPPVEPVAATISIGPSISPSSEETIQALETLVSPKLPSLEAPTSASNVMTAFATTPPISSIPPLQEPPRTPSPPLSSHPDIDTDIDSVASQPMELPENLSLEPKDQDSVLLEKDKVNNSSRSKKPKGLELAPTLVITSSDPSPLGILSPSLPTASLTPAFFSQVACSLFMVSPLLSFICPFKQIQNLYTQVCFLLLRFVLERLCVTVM
Procedure, shortened: as §1

ELF3 = molecular target: T10, ELF3 (Homo sapiens, UniProt P78545 1-371); conditions: protein: recombinant; tags: N-terminal GST; dsDNA, one strand shown
T10 sequence: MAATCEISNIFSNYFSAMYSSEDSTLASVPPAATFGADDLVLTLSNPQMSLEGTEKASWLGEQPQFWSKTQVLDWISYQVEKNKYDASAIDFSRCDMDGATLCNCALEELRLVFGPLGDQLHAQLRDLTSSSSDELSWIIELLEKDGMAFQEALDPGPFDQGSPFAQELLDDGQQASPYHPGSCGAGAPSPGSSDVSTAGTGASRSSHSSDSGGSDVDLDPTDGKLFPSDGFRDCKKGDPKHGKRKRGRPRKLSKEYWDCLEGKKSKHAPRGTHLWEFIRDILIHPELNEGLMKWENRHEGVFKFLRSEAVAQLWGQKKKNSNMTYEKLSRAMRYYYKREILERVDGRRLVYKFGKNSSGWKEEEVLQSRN
Procedure, shortened: as §1

CRX = CRX (Homo sapiens, UniProt O43186 1-299); conditions: protein: recombinant; tags: N-terminal GST; dsDNA, one strand shown
Sequence of CRX (O43186 whole entry): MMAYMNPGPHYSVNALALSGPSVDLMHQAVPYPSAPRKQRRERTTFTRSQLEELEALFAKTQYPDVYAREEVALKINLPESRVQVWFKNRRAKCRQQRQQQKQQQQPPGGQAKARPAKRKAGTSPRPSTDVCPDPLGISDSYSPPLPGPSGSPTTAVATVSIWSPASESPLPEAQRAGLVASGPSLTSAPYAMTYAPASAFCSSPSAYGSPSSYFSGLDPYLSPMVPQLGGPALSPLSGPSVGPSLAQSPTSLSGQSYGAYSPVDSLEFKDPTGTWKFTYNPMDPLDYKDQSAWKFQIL
Procedure, shortened: as §1

ETV1 = ETV1 (Homo sapiens, UniProt P50549 1-477); conditions: protein: recombinant; tags: N-terminal GST; dsDNA, one strand shown
Sequence of ETV1 (P50549 whole entry): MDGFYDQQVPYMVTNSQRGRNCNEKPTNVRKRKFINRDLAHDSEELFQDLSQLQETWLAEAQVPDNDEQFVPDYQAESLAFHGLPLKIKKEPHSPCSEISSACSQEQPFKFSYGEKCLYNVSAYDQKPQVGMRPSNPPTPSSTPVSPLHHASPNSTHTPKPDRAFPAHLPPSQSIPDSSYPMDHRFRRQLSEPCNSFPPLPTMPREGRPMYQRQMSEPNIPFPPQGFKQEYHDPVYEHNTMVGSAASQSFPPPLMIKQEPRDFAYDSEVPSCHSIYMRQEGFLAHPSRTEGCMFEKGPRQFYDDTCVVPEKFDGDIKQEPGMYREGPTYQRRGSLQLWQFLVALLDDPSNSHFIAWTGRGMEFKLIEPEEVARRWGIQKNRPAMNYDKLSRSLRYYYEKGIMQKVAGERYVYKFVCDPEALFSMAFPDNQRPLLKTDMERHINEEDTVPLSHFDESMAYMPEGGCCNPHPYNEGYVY
Procedure, shortened: as §1

GTTTAT
binding signal (FLI1): 1.09 fold enrichment (6-mer frequency, TF over GST control) | binding signal (ELK1): 1.02 fold enrichment (6-mer frequency, TF over GST control) | binding signal (GABPA): 1.08 fold enrichment (6-mer frequency, TF over GST control) | binding signal (ERG): 1.05 fold enrichment (6-mer frequency, TF over GST control) | binding signal (ELF1): 1.06 fold enrichment (6-mer frequency, TF over GST control) | binding signal (EHF): 1.06 fold enrichment (6-mer frequency, TF over GST control) | binding signal (SPI1): 1.07 fold enrichment (6-mer frequency, TF over GST control) | binding signal (SPIB): 1.1 fold enrichment (6-mer frequency, TF over GST control) | binding signal (ELK3): 1.12 fold enrichment (6-mer frequency, TF over GST control) | binding signal (FEV): 1.02 fold enrichment (6-mer frequency, TF over GST control) | binding signal (ETV5): 1.07 fold enrichment (6-mer frequency, TF over GST control) | binding signal (HSF1): 1.14 fold enrichment (6-mer frequency, TF over GST control) | binding signal (SPIC): 1.12 fold enrichment (6-mer frequency, TF over GST control) | binding signal (ELF4): 1.07 fold enrichment (6-mer frequency, TF over GST control) | binding signal (ELK4): 1.05 fold enrichment (6-mer frequency, TF over GST control) | binding signal (ELF3): 1.27 fold enrichment (6-mer frequency, TF over GST control) | binding signal (CRX): 1.33 fold enrichment (6-mer frequency, TF over GST control) | binding signal (ETV1): 1.03 fold enrichment (6-mer frequency, TF over GST control)

ATACGC
binding signal (FLI1): 1.09 fold enrichment (6-mer frequency, TF over GST control) | binding signal (ELK1): 1.14 fold enrichment (6-mer frequency, TF over GST control) | binding signal (GABPA): 1.2 fold enrichment (6-mer frequency, TF over GST control) | binding signal (ERG): 1.13 fold enrichment (6-mer frequency, TF over GST control) | binding signal (ELF1): 1.17 fold enrichment (6-mer frequency, TF over GST control) | binding signal (EHF): 1.11 fold enrichment (6-mer frequency, TF over GST control) | binding signal (SPI1): 1.08 fold enrichment (6-mer frequency, TF over GST control) | binding signal (SPIB): 1.19 fold enrichment (6-mer frequency, TF over GST control) | binding signal (ELK3): 1.18 fold enrichment (6-mer frequency, TF over GST control) | binding signal (FEV): 1.05 fold enrichment (6-mer frequency, TF over GST control) | binding signal (ETV5): 1.13 fold enrichment (6-mer frequency, TF over GST control) | binding signal (HSF1): 1.04 fold enrichment (6-mer frequency, TF over GST control) | binding signal (SPIC): 1.08 fold enrichment (6-mer frequency, TF over GST control) | binding signal (ELF4): 1.18 fold enrichment (6-mer frequency, TF over GST control) | binding signal (ELK4): 1.08 fold enrichment (6-mer frequency, TF over GST control) | binding signal (ELF3): 1.13 fold enrichment (6-mer frequency, TF over GST control) | binding signal (CRX): 1.12 fold enrichment (6-mer frequency, TF over GST control) | binding signal (ETV1): 1.18 fold enrichment (6-mer frequency, TF over GST control)
